We go through 40 compounds from PubChem BioAssay (EPA / NIEHS).

What is called AC50 is the concentration at which the activity in the assay is half-maximal.

The structures appear in SMILES notation. Activity calls are given as the source filed them. How the source made its calls: active means hit-call score of the fitted dose curve at least 0.9, where 1 is the maximum; inactive means score below 0.9.

This assay in a line: APR_HepG2_MicrotubuleCSK_72hr: Apredica 72-hour HepG2 Assay for Microtubule CSK Stabilty (AID 2282919). To be noted: HepG2 microtubule cytoskeleton, high-content imaging, actives raise or lower the signal. On the procedure:
APR_HepG2_72hr is a cell-based, multiplexed-readout assay that uses HepG2, a human liver cell line, with measurements taken at 72 hours after chemical dosing in a 384-well plate.APR_HepG2_MicrotubuleCSK_72hr is one of 10 assay component(s) measured or calculated from the APR_HepG2_72hr assay. It is designed to make measurements of protein conformation, a form of conformation reporter, as detected with fluorescence intensity signals by HCS Fluorescent Imaging technology.Data from the assay component APR_HepG2_MicrotubuleCSK_72hr was analyzed into 1 assay endpoint. This assay endpoint, APR_HepG2_MicrotubuleCSK_72hr, was analyzed with bidirectional fitting relative to DMSO as the negative control and baseline of activity. Using a type of conformation reporter, measures of protein for gain or loss-of-signal activity can be used to understand the signaling at the cellular-level. Furthermore, this assay endpoint can be referred to as a primary readout, because this assay has produced multiple assay endpoints where this one serves a signaling function. To generalize the intended target to other relatable targets, this assay endpoint is annotated to the cell morphology intended target family, where the subfamily is cell conformation.
Cells were treated with dimethyl sulfoxide (DMSO) as a solvent control at a final concentration of 0.5% v/v or with compounds in DMSO with a resulting final DMSO concentration of 0.5% v/v. Compound treatment was done at concentrations of 0.39, 0.78, 1.56, 3.12, 6.24, 12.5, 25, 50, 100, and 200 uM in duplicate on each plate. Cells were treated with compounds for 1, 24, or 72 hr. Carbonyl […] m-chloro-phenylhydrazone (CCCP) and taxol were used as positive controls for mitochondrial function and cytoskeletal stability, respectively; DMSO served as the negative control for this experiment. Cells were fixed by the direct addition of 50 uL formaldehyde in Hank's Balanced Salt Solution (HBSS) to a final concentration of 3.7%. After incubation in the fixation medium for 30 min at room temperature (293-298 K), cells were rinsed twice with HBSS and treated with cell permeabilization buffer (16 uL of 0.5% Triton X-100) for 10 min at room temperature (293-298 K) before labeling. For mitochondrial membrane potential and mitochondrial measurements, pre-fixed cells were incubated with 50 uL of MitoTracker Red CMXRos (Invitrogen) at a concentration of 250 nM for 30 min before fixation. In the remaining cases, post-fixed cells were labeled by incubation with a multiplexed mixture of primary antibodies in HBSS for 60 min at room temperature (293-298 K) to detect immunoreactivity of c-Jun (1:500), phospho-histone H3 (1:100), phospho-histone H2A.x (1:200), p53 (1:400), alpha-tubulin (1:200) and Hoechst 33342 (2 ug/mL). Cells were labeled for multiplexed imaging on two separate plates: a) Hoechst 33342, MitoTracker Red, phospho-histone H3, and alpha-tubulin, and b) Hoechst 33342, phospho-histone H2A.x, and c-Jun. A final rinse with HBSS (50 uL) was performed before analysis. The primary and secondary antibodies for the proteins were phospho-histone H3 (rabbit anti-phospho-histone H3 and FITC-donkey anti-rabbit IgG), phospho-histone H2A.x (mouse anti-phospho-histone H2A.x and FITC-donkey anti-mouse IgG), c-Jun (rabbit anti-phospho-c-Jun and Cy3-donkey anti-rabbit IgG), p53 (sheep anti-p53 and Cy5-donkey anti-sheep IgG), alpha-tubulin (mouse anti-alpha-tubulin and Cy5-donkey anti-mouse IgG). These antibodies are available as the CellCiphr HepG2 assay kit (Millipore).Digital images of each well were captured using a Cellomics ArrayScan VTI (Thermo Scientific Cellomics) (0.8 NA objective, 0.63x optical coupler, and XF-93 filter set) at 20x magnification. The images were acquired using the autofocus feature of the ArrayScan instrument, which entails the following steps. First, the camera focuses on channel 1 (Hoechst 33342), where nuclei are identified. Second, a Z offset of 1 um is used for capturing mitochondria (MitoTracker Red). […]
Consider `[Cl-].[Cl-].[Hg+2]`, for which the AC50 was 13.2 µM (active).

In the case of `OCCCBr`, the outcome was inactive. Take `COc1cc(C=O)cc2c1[C@H](COC(N)=O)[C@]1(OC(C)=O)ON2C[C@H]2[C@@H]1N2C(C)=O`: the result was inactive. In the case of `COP(=S)(OC)SCN1C(=O)c2ccccc2C1=O`, the call was inactive. Take `Clc1ccc(C(c2ccc(Cl)cc2)C(Cl)Cl)cc1`: the AC50 is 156 µM (active). In the case of `CC(C)COC(=O)c1ccccc1C(=O)OCC(C)C`, the call was inactive. Turning to `ClC1=C(Cl)C2(Cl)C3C(Cl)C=CC3C1(Cl)C2(Cl)Cl` (stereo not given), the AC50 was 88.5 µM (active). For the compound `Cc1ccc(N)c(N)c1`, the compound was called inactive. Same read-out and setting: under `Cc1ccc(N=C=O)cc1N=C=O` stands “inactive”; under `CNC(=O)Oc1cccc2c1OC(C)(C)C2`, “inactive”; under `Cc1cccc(N)c1N`, “inactive”.

On to `c1ccc2c(c1)-c1cccc3cccc-2c13`, for which the compound was classed as inactive.

Consider `c1ccc2c(c1)oc1ccccc12`, for which the compound was called inactive.

Turning to `CCCCCCCCCCCCCN1CC(C)OC(C)C1` (stereo not given), the compound was called inactive. Consider `OCCCl`, for which the result was inactive. With `Oc1ccc2ccc3cccc4ccc1c2c34`, the AC50 is 85.4 µM (active). `CN(C)C(=O)Nc1ccc(Cl)cc1`: the outcome was inactive. With `CCC[CH2][Sn]([Cl])([CH2]CCC)[CH2]CCC`, the outcome was inactive. Take `c1ccc(NNc2ccccc2)cc1`: the compound was called inactive. The same measure, in the same setting: under `c1ccc(N=Nc2ccccc2)cc1` stands “inactive”; under `CCOC(=O)[C@]1(c2ccccc2)Oc2ccccc2[C@@H]1N`, “inactive”. On the same count and under the same terms, the result for `Clc1ccccc1Cl` reads “inactive”; that for `Clc1ccc(Cl)c(Cl)c1`, “inactive”; that for `N#CC(Br)(Br)C(N)=O`, “inactive”. On the same count and under the same terms, the result for `CS(=O)(=O)NC(=O)c1cc(Oc2ccc(C(F)(F)F)cc2Cl)ccc1[N+](=O)[O-]` reads “inactive”; that for `CCCCOC(=O)c1ccccc1C(=O)OCc1ccccc1`, “inactive”; that for `CCC(C)c1ccc(O)cc1` (stereo not given), “inactive”. For the compound `CCCCCCCCn1sccc1=O`, the call was inactive. Regarding `Nc1ccc(Cl)cc1N`, the AC50 is 3.83 µM (active).

On to `CN(C)[C@@H]1C(=O)C(C(N)=O)=C(O)[C@@]2(O)C(=O)C3=C(O)c4c(O)cccc4[C@@](C)(O)[C@H]3C[C@@H]12`, for which the compound was called inactive. For `ClCCOCCCl`, the result was inactive.

For `O=C(N[C@H](c1ccccc1)[C@@H]1CN2CCC1CC2)c1c(Cl)ccc(C(F)(F)F)c1Cl`, the call was inactive.

As to `CCC12COCN1COC2`, the result was inactive.

With `CO[C@@H]1[C@H](OC(=O)NC(=O)CCl)CC[C@]2(CO2)[C@H]1[C@@]1(C)O[C@@H]1CC=C(C)C`, the call was inactive. For the compound `CCN(CC)N=O`, the compound was called inactive. `CC(C)(C)OOC(C)(C)CCC(C)(C)OOC(C)(C)C`: the call was inactive. In the case of `Cn1cc(-c2ccccc2)c(=O)c(-c2cccc(C(F)(F)F)c2)c1`, the result was inactive.

`Oc1ccccc1Cl`: the outcome was inactive. In the case of `O=C(Nc1ccccc1)c1ccccc1I`, the compound was classed as inactive. Turning to `CC(C)(O)c1cnn2c(-c3ccc(F)c(-c4c(F)cccc4C#N)c3)cnc2n1`, the AC50 is 78.8 µM (active).
